From the supplement of paper PMC6411743 come the findings set out here.

± gives the standard deviation of the averaged measurements. Of roughly 6,200 targets only a part is listed; those with the largest changes were picked by preference.

Compound in this assay: Nc1ncnc2c1ncn2[C@@H]1O[C@H](COP(=O)(O)OP(=O)(O)NP(=O)(O)O)[C@@H](O)[C@H]1O [adenylyl imidodiphosphate]
Nature of the assay: NP40-soluble protein abundance relative to vehicle (solubility fold change) (ratio); higher = more soluble protein in presence of AMP-PNP. Put shortly: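 Across three independent experiments, values are fold changes against the detergent-processed vehicle for each replicate, based on vsn-normalised intensities. The samples were Jurkat crude lysate treated with eight concentrations (0.1 to 10 mM) for 10 min at room temperature and then 3 min at 37 °C. Lysate was solubilised with 0.8% NP40 and benzonase, ultracentrifuged, and the supernatant analysed by TMT-labelled LC-MS/MS.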

Chain of UniProt Q49A26 (Q49A26 whole entry, one chain of several): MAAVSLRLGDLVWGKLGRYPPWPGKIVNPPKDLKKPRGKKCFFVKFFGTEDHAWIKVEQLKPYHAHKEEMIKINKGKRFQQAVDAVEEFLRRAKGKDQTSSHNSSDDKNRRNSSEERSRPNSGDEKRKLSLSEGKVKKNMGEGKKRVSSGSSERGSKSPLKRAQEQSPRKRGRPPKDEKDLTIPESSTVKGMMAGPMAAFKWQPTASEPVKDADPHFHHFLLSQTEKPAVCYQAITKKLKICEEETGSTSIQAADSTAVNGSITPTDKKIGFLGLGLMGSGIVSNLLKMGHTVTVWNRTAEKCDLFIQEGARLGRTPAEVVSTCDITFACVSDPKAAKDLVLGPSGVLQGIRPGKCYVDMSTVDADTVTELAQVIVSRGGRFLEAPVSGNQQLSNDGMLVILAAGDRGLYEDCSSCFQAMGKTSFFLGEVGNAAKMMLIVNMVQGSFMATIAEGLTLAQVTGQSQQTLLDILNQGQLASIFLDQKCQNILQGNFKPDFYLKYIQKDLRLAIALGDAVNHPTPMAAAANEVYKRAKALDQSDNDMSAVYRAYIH
Chain of UniProt O43765 (O43765 whole entry): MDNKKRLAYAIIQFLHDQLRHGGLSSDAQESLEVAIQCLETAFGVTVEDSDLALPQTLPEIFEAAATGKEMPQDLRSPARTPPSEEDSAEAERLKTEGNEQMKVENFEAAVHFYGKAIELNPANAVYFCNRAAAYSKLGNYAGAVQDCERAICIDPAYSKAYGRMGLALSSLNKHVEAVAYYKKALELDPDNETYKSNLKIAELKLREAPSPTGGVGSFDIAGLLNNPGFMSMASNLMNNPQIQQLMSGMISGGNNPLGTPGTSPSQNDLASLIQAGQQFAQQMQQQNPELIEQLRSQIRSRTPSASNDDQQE
Chain of UniProt Q8N465 (Q8N465 whole entry, one chain of several): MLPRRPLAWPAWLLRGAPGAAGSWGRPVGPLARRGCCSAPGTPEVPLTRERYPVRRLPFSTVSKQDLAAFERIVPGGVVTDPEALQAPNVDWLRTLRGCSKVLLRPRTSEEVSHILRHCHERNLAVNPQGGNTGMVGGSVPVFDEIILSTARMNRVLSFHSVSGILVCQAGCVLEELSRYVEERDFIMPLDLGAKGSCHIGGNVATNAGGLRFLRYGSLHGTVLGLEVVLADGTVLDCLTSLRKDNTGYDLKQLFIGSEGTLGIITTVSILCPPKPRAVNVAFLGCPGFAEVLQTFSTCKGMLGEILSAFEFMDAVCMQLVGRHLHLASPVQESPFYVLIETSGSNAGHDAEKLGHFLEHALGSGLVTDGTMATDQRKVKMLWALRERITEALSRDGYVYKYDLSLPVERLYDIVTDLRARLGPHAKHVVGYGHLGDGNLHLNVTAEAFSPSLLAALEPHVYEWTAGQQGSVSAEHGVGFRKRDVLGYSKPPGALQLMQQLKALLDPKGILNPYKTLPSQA
Chain of UniProt Q9HC38 (Q9HC38 whole entry, one chain of several): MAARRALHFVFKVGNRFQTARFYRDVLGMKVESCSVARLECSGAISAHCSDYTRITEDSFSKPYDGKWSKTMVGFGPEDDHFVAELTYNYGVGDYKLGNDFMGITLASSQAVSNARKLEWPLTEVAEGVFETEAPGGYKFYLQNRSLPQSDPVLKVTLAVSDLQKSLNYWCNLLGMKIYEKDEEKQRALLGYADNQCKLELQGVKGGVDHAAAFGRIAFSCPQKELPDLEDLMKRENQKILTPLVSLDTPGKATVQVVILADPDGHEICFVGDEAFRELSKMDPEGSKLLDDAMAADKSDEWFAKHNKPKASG
Chain of UniProt Q96C57 (Q96C57 whole entry, one chain of several): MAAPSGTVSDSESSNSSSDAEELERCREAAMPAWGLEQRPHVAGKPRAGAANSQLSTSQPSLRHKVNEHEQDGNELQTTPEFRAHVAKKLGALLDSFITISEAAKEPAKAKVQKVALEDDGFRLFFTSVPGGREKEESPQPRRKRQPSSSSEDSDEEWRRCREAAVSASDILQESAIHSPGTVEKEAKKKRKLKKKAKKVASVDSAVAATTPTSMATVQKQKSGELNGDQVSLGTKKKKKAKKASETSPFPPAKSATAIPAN
Chain of UniProt P51114 (P51114 whole entry, one chain of several): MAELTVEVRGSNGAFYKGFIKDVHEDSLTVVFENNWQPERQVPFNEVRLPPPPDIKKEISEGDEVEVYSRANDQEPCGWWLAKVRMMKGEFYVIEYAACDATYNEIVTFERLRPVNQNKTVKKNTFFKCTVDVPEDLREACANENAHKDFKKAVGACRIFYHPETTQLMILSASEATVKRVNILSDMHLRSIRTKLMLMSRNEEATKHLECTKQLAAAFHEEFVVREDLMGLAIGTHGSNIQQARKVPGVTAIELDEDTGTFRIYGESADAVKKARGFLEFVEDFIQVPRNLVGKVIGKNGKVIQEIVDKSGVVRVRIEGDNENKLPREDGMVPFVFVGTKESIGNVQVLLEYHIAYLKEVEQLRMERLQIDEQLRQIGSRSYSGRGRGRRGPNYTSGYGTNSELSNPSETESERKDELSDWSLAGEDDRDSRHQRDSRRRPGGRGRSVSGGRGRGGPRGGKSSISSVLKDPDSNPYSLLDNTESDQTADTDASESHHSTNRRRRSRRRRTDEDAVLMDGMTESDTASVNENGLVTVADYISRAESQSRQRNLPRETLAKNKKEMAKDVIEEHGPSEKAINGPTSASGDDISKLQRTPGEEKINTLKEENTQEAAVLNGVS
Chain of UniProt O75821 (O75821 whole entry, one chain of several): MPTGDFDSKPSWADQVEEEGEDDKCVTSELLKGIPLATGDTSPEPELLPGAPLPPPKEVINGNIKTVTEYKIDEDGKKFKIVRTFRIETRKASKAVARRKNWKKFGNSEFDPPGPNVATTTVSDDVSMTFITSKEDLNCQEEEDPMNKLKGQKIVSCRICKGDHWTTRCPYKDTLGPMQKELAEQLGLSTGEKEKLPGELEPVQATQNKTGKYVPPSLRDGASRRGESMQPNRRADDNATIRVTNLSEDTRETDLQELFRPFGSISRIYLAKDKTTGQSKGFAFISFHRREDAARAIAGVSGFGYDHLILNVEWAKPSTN
Chain of UniProt Q8NBQ5 (Q8NBQ5 whole entry, one chain of several): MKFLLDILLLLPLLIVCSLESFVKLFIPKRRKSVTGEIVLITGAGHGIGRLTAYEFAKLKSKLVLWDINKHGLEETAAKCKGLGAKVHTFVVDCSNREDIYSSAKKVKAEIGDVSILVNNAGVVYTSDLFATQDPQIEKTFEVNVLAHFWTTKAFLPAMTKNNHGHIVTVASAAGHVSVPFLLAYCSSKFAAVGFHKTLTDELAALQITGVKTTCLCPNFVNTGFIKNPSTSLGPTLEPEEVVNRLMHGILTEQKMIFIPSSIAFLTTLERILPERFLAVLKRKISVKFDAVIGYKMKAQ
Chain of UniProt Q9P289 (Q9P289 whole entry, looked up, one chain of several): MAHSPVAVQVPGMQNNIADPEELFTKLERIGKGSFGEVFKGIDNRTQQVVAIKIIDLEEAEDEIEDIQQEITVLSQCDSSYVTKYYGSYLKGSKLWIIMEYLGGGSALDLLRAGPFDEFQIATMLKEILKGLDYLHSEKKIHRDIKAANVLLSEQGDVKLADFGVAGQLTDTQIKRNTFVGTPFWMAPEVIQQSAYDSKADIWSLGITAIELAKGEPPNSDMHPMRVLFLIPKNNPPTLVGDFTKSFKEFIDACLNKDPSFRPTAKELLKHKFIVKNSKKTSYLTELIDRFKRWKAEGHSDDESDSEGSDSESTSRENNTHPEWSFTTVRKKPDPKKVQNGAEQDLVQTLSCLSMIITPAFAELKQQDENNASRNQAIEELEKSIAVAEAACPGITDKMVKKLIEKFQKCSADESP
Chain of UniProt Q9HBF4 (Q9HBF4 whole entry, one chain of several): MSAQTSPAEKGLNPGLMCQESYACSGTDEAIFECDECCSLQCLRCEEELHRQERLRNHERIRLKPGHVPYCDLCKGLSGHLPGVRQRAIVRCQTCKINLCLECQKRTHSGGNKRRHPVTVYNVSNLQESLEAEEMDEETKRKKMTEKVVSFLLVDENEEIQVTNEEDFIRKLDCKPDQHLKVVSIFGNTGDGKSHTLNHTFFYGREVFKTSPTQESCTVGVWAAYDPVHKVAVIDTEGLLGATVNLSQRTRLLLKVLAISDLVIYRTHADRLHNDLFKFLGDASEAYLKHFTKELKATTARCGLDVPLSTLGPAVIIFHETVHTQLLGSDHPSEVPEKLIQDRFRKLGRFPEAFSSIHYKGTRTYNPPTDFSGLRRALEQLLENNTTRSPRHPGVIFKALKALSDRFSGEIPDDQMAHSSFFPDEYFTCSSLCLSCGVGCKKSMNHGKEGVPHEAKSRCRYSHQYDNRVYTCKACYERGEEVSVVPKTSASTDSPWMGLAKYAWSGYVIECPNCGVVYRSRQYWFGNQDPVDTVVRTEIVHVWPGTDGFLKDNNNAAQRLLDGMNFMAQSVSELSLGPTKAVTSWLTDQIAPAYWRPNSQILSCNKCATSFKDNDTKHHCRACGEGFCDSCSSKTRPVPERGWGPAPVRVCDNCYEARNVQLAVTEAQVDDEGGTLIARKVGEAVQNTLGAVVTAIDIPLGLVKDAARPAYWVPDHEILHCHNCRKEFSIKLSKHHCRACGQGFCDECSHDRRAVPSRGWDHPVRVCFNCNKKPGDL

As for SGTA (UniProt O43765), the NP40-soluble protein abundance (concentration: 1mM) is 1.03 ± 0.052; the NP40-soluble protein abundance (concentration: 2mM) is 1.15 ± 0.079; the NP40-soluble protein abundance (concentration: 4mM) came to 0.99 ± 0.03; the NP40-soluble protein abundance (concentration: 6mM) was found to be 1.01 ± 0.037; the NP40-soluble protein abundance (concentration: 8mM) was determined as 0.943 ± 0.054; the NP40-soluble protein abundance (concentration: 10mM) came to 1.02 ± 0.085.

Take A0A0B4J220 (UniProt E9PRG8): the NP40-soluble protein abundance stood at 1.14 ± 0.051 (concentration: 1mM); 1.15 ± 0.057 (concentration: 2mM); 1.2 ± 0.045 (concentration: 4mM); 1.26 ± 0.1 (concentration: 6mM); 1.4 ± 0.053 (concentration: 8mM); 1.39 ± 0.046 (concentration: 10mM).

Consider J3KQH6|P78364 (UniProt P78364), for which the NP40-soluble protein abundance reads like this: (concentration: 1mM) 1.01 ± 0.067; (concentration: 2mM) 1.01 ± 0.02; (concentration: 4mM) 1.01 ± 0.018; (concentration: 6mM) 1.04 ± 0.047; (concentration: 8mM) 1.03 ± 0.025; (concentration: 10mM) 1.05 ± 0.032.

On to “F8WCF9|G5E9E8|Q8N465|Q8N465-2|Q8N465-3 (UniProt Q8N465)”, for which the NP40-soluble protein abundance worked out at 0.983 ± 0.03 (concentration: 1mM); 1.01 ± 0.012 (concentration: 2mM); 0.992 ± 0.01 (concentration: 4mM); 1.04 ± 0.035 (concentration: 6mM); 1.02 ± 0.032 (concentration: 8mM); 1.03 ± 0.02 (concentration: 10mM).

For the target “K7EMM8|Q49A26|Q49A26-2|Q49A26-3|Q49A26-4 (UniProt Q49A26)”, the NP40-soluble protein abundance runs as follows: (concentration: 1mM) 1.07 ± 0.062; (concentration: 2mM) 1.14 ± 0.1; (concentration: 4mM) 1.16 ± 0.14; (concentration: 6mM) 1.25 ± 0.17; (concentration: 8mM) 1.31 ± 0.2; (concentration: 10mM) 1.47 ± 0.3.

D6RCD0|Q8NBQ5 (UniProt Q8NBQ5): the NP40-soluble protein abundance (concentration: 1mM) turned out to be 0.995 ± 0.031; the NP40-soluble protein abundance (concentration: 2mM) is 0.9738 ± 0.0077; the NP40-soluble protein abundance (concentration: 4mM) stood at 1.01 ± 0.047; the NP40-soluble protein abundance (concentration: 6mM) turned out to be 1.06 ± 0.079; the NP40-soluble protein abundance (concentration: 8mM) amounted to 1.04 ± 0.056; the NP40-soluble protein abundance (concentration: 10mM) worked out at 1.04 ± 0.064.

Consider G3V5N8|Q9HBF4|Q9HBF4-3 (UniProt Q9HBF4), for which the NP40-soluble protein abundance is, setting by setting: (concentration: 1mM) 0.991 ± 0.012; (concentration: 2mM) 0.986 ± 0.035; (concentration: 4mM) 0.987 ± 0.054; (concentration: 6mM) 0.96 ± 0.021; (concentration: 8mM) 0.968 ± 0.0098; (concentration: 10mM) 0.938 ± 0.047.

Turning to B4E0Y9|Q8NBY1|Q9P289 (UniProt Q9P289), the NP40-soluble protein abundance is 0.999 ± 0.019 (concentration: 1mM); 1.03 ± 0.059 (concentration: 2mM); 1.01 ± 0.034 (concentration: 4mM); 1.05 ± 0.036 (concentration: 6mM); 1.01 ± 0.045 (concentration: 8mM); 1.06 ± 0.039 (concentration: 10mM).

Regarding F6TLX2|Q9HC38-2 (UniProt Q9HC38), the NP40-soluble protein abundance turned out to be 1.01 ± 0.02 (concentration: 1mM); 1.01 ± 0.014 (concentration: 2mM); 0.981 ± 0.03 (concentration: 4mM); 0.958 ± 0.035 (concentration: 6mM); 0.938 ± 0.034 (concentration: 8mM); 0.95 ± 0.047 (concentration: 10mM).

With B4DXZ6|P51114 (UniProt P51114), the NP40-soluble protein abundance worked out at 1.12 ± 0.029 (concentration: 1mM); 1.17 ± 0.039 (concentration: 2mM); 1.3 ± 0.055 (concentration: 4mM); 1.43 ± 0.15 (concentration: 6mM); 1.55 ± 0.2 (concentration: 8mM); 1.62 ± 0.2 (concentration: 10mM).

For K7ER90|O75821|K7EL60 (UniProt O75821), the NP40-soluble protein abundance reads like this: (concentration: 1mM) 1.02 ± 0.075; (concentration: 2mM) 1.1 ± 0.077; (concentration: 4mM) 1.11 ± 0.095; (concentration: 6mM) 1.24 ± 0.045; (concentration: 8mM) 1.27 ± 0.074; (concentration: 10mM) 1.42 ± 0.14.

Take F5H7W8|Q96C57 (UniProt Q96C57): the NP40-soluble protein abundance by setting is: (concentration: 1mM) 1.17 ± 0.015; (concentration: 2mM) 1.26 ± 0.088; (concentration: 4mM) 1.25 ± 0.058; (concentration: 6mM) 1.29 ± 0.047; (concentration: 8mM) 1.34 ± 0.062; (concentration: 10mM) 1.37 ± 0.12.
